In all, about 110,000 compounds were measured (“z-score”: median about -0.1, highest 2% from about 2 on). The sample holds the highest values, similar compounds and a random draw of the others, so the mix is not that of the screen. The source made the active and inactive calls.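 How the source made its calls: active means z-score in the third read window above 3 or below -3; inactive means the rest.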

For this test, the target named is Metabotropic glutamate receptor 8 (Rattus norvegicus) (UniProt P70579). The test is described as follows: rat mGluR8 modulators via GIRK flux, primary screen, cell-based, thallium flux, HTS (AID 488969). The note with it: HEK293 rat mGluR8, GIRK (G protein-gated inwardly rectifying potassium channel) thallium flux, FluoZin2; at 10 µM; stronger effect = higher value; submaximal glutamate (EC20) added with thallium.
Metabotropic glutamate receptor 8 (Rattus norvegicus), sequence (P70579 whole entry, looked up): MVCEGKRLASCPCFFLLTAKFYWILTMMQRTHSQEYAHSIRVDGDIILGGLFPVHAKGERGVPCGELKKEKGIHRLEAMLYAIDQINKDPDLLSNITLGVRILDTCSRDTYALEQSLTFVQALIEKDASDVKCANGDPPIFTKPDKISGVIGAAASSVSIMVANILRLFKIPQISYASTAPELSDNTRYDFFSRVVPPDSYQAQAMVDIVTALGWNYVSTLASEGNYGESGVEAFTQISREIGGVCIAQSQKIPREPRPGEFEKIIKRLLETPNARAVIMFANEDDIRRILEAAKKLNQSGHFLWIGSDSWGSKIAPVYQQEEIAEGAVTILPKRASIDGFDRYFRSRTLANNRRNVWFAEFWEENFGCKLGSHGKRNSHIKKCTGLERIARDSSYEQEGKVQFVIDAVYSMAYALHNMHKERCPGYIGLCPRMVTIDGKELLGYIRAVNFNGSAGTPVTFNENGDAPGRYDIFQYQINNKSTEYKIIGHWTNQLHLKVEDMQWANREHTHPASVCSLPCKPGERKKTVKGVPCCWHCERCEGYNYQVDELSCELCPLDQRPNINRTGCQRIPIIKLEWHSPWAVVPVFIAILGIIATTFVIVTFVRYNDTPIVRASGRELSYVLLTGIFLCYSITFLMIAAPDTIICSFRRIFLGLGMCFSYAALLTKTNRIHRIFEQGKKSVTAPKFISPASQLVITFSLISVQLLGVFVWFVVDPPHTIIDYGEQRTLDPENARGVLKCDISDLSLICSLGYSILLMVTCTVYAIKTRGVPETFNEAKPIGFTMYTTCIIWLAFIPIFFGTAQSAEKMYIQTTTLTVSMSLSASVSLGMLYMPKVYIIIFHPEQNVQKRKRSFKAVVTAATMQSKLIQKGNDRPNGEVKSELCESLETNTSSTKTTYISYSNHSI
In the case of `O=C(O)C1C2C=CC3(CN(C4CCCC4)C(=O)C13)O2` (stereo unspecified), the z-score was determined as 2.75.

On to `CN(CC(=O)Nn1cnnc1)S(=O)(=O)c1ccc(Br)cc1`, for which the z-score was 4.35 (active).

In the case of `CCN(CC)c1ccc2cc(-c3nnc(-c4ccc(Br)cc4)o3)c(=O)oc2c1`, the z-score is -4 (active).

In the case of `COc1ccc(CNC(=O)CN(c2cc(C)cc(C)c2)S(=O)(=O)c2c(C)noc2C)cc1`, the z-score was -0.0907.

Consider `Cc1nc2ccc(NC(=O)c3ccc(S(=O)(=O)N4CCOCC4)cc3)cc2s1`, for which the z-score is -0.182.

In turn, `Cc1ccc(C)c(N2CCN(c3ccc(N4C(=O)COCC4=O)cc3[N+](=O)[O-])CC2)c1` showed a z-score of -0.128.

Consider `CCC(=O)Nc1cccc(NC(=S)NC(=O)c2ccccc2)c1`, for which the z-score came out at -0.455.

`COc1cccc(Nc2nc(NCCO)c3ccccc3n2)c1` displayed a z-score of -0.496.

`CC1Nc2nc(N(C)C)[nH]c(=O)c2NC1C` (stereo unspecified) registered a z-score of 0.838.

Turning to `CCN1CCCC1Cn1cnc2c([nH]c3cc(OC)ccc32)c1=O` (stereo unspecified), the z-score came out at -0.271.

On to `CCNC(=S)NN(c1ccccc1)c1ccccc1`, for which the z-score was 0.837.

Take `CCN(CC)c1ccc(NC(=O)CN2CCN(S(=O)(=O)c3cc(Cl)ccc3OC)CC2)cc1`: the z-score was -0.269.

`CCCCC(=O)Nc1ccc(Br)cc1C(=O)O` returned a z-score of -0.24.

Molecule `CC1(C(=O)NC23CC4CC(CC(C4)C2)C3)CC1(Cl)Cl` (stereo unspecified) registered a z-score of -0.368.

Take `O=[N+]([O-])c1ccc(NC(=S)NCCc2ccc(F)cc2)cc1`: the z-score is 1.65.

For the molecule `O=C(NNc1ncc(C(F)(F)F)cc1Cl)c1c(Cl)cccc1Cl`, the z-score was 0.951.

Molecule `COc1cccc(C(=O)CN2CCN(S(=O)(=O)c3ccc(Br)cc3)CC2)c1` displayed a z-score of -0.472.

`Oc1ccc(/C=N/NC(=S)NCc2ccco2)cc1` yielded a z-score of 0.806.

As for `Cc1ccc(NC(=S)Nc2nc(CC(=O)Nc3ccccc3)cs2)cc1`, the z-score is 0.0541.

In the case of `CC(C)n1nc(C(=O)OCC(=O)c2c[nH]c3ccccc23)c2ccccc2c1=O`, the z-score was -2.75.

`COC(=O)CC(NC(=O)c1ccc(C)cc1)c1ccccc1` (stereo unspecified) showed a z-score of -0.129.

Take `CCCn1nnc(NC(=O)COc2ccc(Cl)cc2)n1`: the z-score turned out to be -0.244.

For the molecule `Nc1cc(=O)[nH]c(SCc2cccc(Cl)c2)n1`, the z-score is -0.406.

For `COc1ccnc(N2CCN(c3ccccc3)CC2)c1C#N`, the z-score is 0.0026.

Take `O=C(CCS(=O)(=O)c1cccc2nsnc12)NCc1ccccc1Cl`: the z-score was 0.429.

For the molecule `O=C(NC1(C(F)(F)F)NC(=O)N(Cc2cccnc2)C1=O)c1ccncc1` (stereo unspecified), the z-score amounted to 2.13.

For the molecule `Cc1cccc(N=C2NC(=O)/C(=C\c3cccs3)S2)c1`, the z-score was determined as 0.692.

`Cc1ccc(NC(=O)N2CCCN(Cc3ccc(F)cc3)C2)cc1C` yielded a z-score of -0.435.

Consider `COCCCNCCOCCSc1ccc(Cl)cc1`, for which the z-score is 0.918.

On to `COc1ccc(/C=N/NC(=O)c2nc(-c3ccccc3)cc(-c3ccccc3)n2)cc1OC`, for which the z-score was 0.42.

Take `O=S(=O)(Nc1ccccc1N1CCCCC1)c1ccc(Cl)s1`: the z-score is 3.45 (active).

Turning to `COCCN=c1scc(-c2ccccc2)n1/N=C/c1c[nH]c2ccccc12`, the z-score is 2.05.

Take `O=C(Nc1ccc2c(c1)OCCO2)C1CCCN(S(=O)(=O)c2cccc3nsnc23)C1` (stereo unspecified): the z-score was 0.545.

In the case of `Oc1cccc(NC(=S)Nc2ccc(SC(F)F)cc2)c1`, the z-score worked out at 2.92.

For `O=C(c1cccc(C(=O)N2CCN(c3ncccn3)CC2)c1)N1CCN(c2ncccn2)CC1`, the z-score is 0.184.

Molecule `O=C(CSc1ccc2ccccc2c1)NCc1cccs1` had a z-score of 0.0417.

Regarding `CCN(CC)CCNC(=O)c1ccc2c(=O)n(C3CCCC3)c(=S)[nH]c2c1`, the z-score was 0.125.

Molecule `Cc1ccc(-c2nnn(CC(=O)NCc3ccccc3)n2)c(-n2cnnn2)c1` yielded a z-score of -0.255.

For `Cc1ccc2oc(-c3ccc(C)c(NC(=S)NC(=O)c4cccs4)c3)nc2c1`, the z-score was 0.703.

For the molecule `O=C(CSc1nnc(-c2ccccc2)n1-c1ccccc1)N1c2ccccc2Sc2ccccc21`, the z-score is -1.52.

`c1ccc(COc2ccc(Nc3ncnc4nc[nH]c34)cc2)cc1`: the z-score came to 0.0418.

As to `Nn1c(SCC(=O)Nc2ccc3c(c2)OCCO3)nnc1-c1ccccn1`, the z-score is -0.0196.

In the case of `CCCc1cc(-c2n[nH]c(=S)n2C(C)c2ccccc2)cs1` (stereo unspecified), the z-score was 10.9 (active).

As to `COc1ccccc1N1CCN(Cc2cc(Br)c(O)c3ncccc23)CC1`, the z-score was 3.32 (active).

With `O=c1c(-c2ccccc2)nc(-c2ccccc2)cn1O`, the z-score was found to be 2.86.

Regarding `S=C(N/N=C/c1ccccc1)N1CCOCC1`, the z-score turned out to be 2.65.

`Cc1cccc(C(=O)/C=C2/c3ccccc3CC(C)(C)N2C)c1` registered a z-score of -0.509.

As for `O=C(NN=c1c(=O)c2ccccc2c1=O)c1ccccc1`, the z-score is 6.47 (active).

`CC(C)CCNC(=S)Nc1ccc(F)cc1` displayed a z-score of 0.97.

With `CC(=O)Nc1ccc(NC(=S)NC(=O)c2ccc([N+](=O)[O-])cc2)cc1`, the z-score was found to be -0.11.

The molecule `O=C(COC(=O)c1cccnc1)Nc1ccccc1` returned a z-score of 0.274.

`CCn1nnnc1SCC(=O)N(C1CCCCC1)C1CCCCC1` showed a z-score of -0.262.

Consider `CS(=O)(=O)N(CC(=O)NCc1ccncc1)c1ccc(Cl)c(Cl)c1`, for which the z-score was -0.214.

Molecule `COc1cc(C)ccc1OCCCON1C(=O)CCC1=O` showed a z-score of 0.122.

For the molecule `CC1CCc2nc(NC(=O)CN3CCOCC3)sc2C1` (stereo unspecified), the z-score was found to be -0.313.

In turn, `Cc1ccc(/C=C(\C#N)C(=O)Nc2c(C)cccc2C)s1` had a z-score of -0.0444.

As to `COc1cc(OC)cc(C(=O)NC(=S)NCCc2ccccc2)c1`, the z-score stood at 2.08.

For the molecule `CCOC(=O)c1c(NC(=O)c2noc3c2CCCC3)sc(C)c1C`, the z-score is -0.285.

`O=C(CNC(=S)NC(=O)c1ccc(F)cc1)c1ccccc1` gave a z-score of -0.0791.

Consider `CC1CC(C)CN(CCCn2c(=S)[nH]c3ccccc3c2=O)C1` (stereo unspecified), for which the z-score is 14.4 (active).

`CCOC(=O)c1[nH]c(C)c(C(=O)N(C)Cc2ccccc2)c1C` gave a z-score of 0.89.

`COc1ccc(S(=O)(=O)NCc2csc(-c3cccnc3)n2)cc1` came in with a z-score of -0.168.

Regarding `O=C(NC(=S)Nc1nc2c(ccc3ccccc32)s1)c1cccs1`, the z-score amounted to 2.78.

Molecule `Cc1csc(NC(=O)CSc2ncc(-c3ccccc3)[nH]2)n1` had a z-score of 0.148.

The molecule `Cn1c(C(=O)NCCCN2CCCCCC2)cc2c(=O)n(C)c3ccccc3c21` displayed a z-score of 2.52.

As to `CC(=O)N1CCN(CC(O)COc2ccc(OCc3ccccc3)cc2)CC1` (stereo unspecified), the z-score was 0.0259.

`O=C(CSc1ncnc2c1cnn2CCc1ccccc1)Nc1cccc(C(F)(F)F)c1` displayed a z-score of -0.203.

Regarding `CC(C)c1ccc2occ(-c3nn[nH]n3)c(=O)c2c1`, the z-score is 3.29 (active).

`O=C(NCC1CCCO1)C1CC1(c1ccccc1)c1ccccc1` (stereo unspecified): the z-score is 1.76.

`CCC(=O)NCc1cc(-c2nn(C)c(=O)c3ccccc23)ccc1C` showed a z-score of -0.415.

`O=C(NC(=S)NCC1CCCO1)c1ccccc1Br` (stereo unspecified) registered a z-score of 1.6.

As for `CC(C)(C)C(=O)CN1C(=O)C2(OCCO2)c2ccccc21`, the z-score was determined as 0.508.

The molecule `O=C(NCc1ccc(F)cc1)c1cnc2n(c1=O)CCS2` showed a z-score of 2.18.

`CC1CC(C)CN(CCOCCSc2ccccc2)C1` (stereo unspecified) displayed a z-score of 0.729.

As for `O=C(Nc1ccc(F)cc1)N1CCN(c2ccc3nnc(-c4ccc(F)cc4)n3n2)CC1`, the z-score was -1.17.

`CCc1ccc(NC(=O)CSc2nc3n[nH]c(C)c3c(=N)n2-c2cccc(OC)c2)cc1` had a z-score of 0.339.

With `CCOC(=O)C1=C(C)NC2=C(C(=O)CC(c3ccc(OC)c(OC)c3)C2)C1c1ccc(C)o1` (stereo unspecified), the z-score is 4.89 (active).

`FC(F)(F)c1ccccc1NC(=S)N1CCN(c2ncccn2)CC1`: the z-score amounted to -0.0651.

Take `COC(=O)c1ccccc1NC(=S)NC(=O)c1ccccc1C`: the z-score is 1.1.

Consider `S=c1[nH]cc(-c2ccccc2)n1-c1ccccc1`, for which the z-score came out at 0.267.

Turning to `COC(=O)c1sccc1NC(=O)CSc1ccccc1NS(=O)(=O)c1ccccc1Cl`, the z-score was 3.17 (active).

Consider `O=C(Nc1nc(-c2ccccc2)cs1)c1cccs1`, for which the z-score was -0.61.

As to `CCCCn1c(SC(C)C(N)=O)nc2cc(C(=O)OC)ccc2c1=O` (stereo unspecified), the z-score is 3 (active).

Take `CCN(CC)C(=O)c1ccc(C)c(Br)c1`: the z-score worked out at -0.37.

The molecule `CC(C)(C)c1ccc(OCC(=O)NNC(=O)CCc2ccccc2)cc1` showed a z-score of 0.639.

Regarding `CCOc1ccc(OC(=O)NC(c2ccccc2)C(Cl)(Cl)Cl)cc1` (stereo unspecified), the z-score was -0.048.

Turning to `CCn1c(SCC(=O)Nc2nc(-c3ccccc3)cs2)nnc1-c1ccccc1O`, the z-score is -0.347.

For the molecule `COc1ccccc1NC(=O)CSc1nnc(-c2ccccn2)n1Cc1ccco1`, the z-score amounted to -1.55.

`O=C(OCCN1C(=O)c2cccc3c(N4CCOCC4)ccc(c23)C1=O)c1ccc(Cl)cc1Cl` showed a z-score of -0.884.

Take `O=C(COc1ccccc1)NNC(=S)NC(=O)c1ccc(Cl)cc1Cl`: the z-score was 5.19 (active).

On to `O=[N+]([O-])c1ccc(N2CCCCC2)cc1NCCOc1ccccc1`, for which the z-score was 0.0562.

As for `C/C(=N\NC(=O)c1cccc(F)c1)c1ccc(Br)s1`, the z-score was 7.29 (active).

The molecule `COC(=O)c1cc(=O)n(CCc2ccc(OC)c(OC)c2)c(=Nc2ccc(F)c(Cl)c2)s1` had a z-score of 0.363.

As for `COC(=O)c1c(NC(=O)CSc2nnnn2-c2ccccc2)sc2c1CCC(C)C2` (stereo unspecified), the z-score is -0.121.

`CCOC(=O)c1ccc(Oc2c(C)oc3cc(OS(C)(=O)=O)ccc3c2=O)cc1` yielded a z-score of -0.214.

`CC(C)OCC(O)CCc1n[nH]c(=S)n1-c1ccccc1` (stereo unspecified): the z-score worked out at -0.224.

On to `O=C(Cn1cnc2c(nnn2Cc2ccc(F)cc2)c1=O)N1CCCCC1`, for which the z-score turned out to be 0.251.

Regarding `COc1cccc(C(=O)NC(=S)Nc2ccc3c4c(cccc24)CC3)c1`, the z-score amounted to 2.83.

Turning to `NS(=O)(=O)c1ccc(NC(=S)N2CCN(S(=O)(=O)c3ccc(F)cc3)CC2)cc1`, the z-score is 0.195.

As to `COc1cccc(NC(=S)N/N=C2\CC(C)(C)Oc3ccc(O)cc32)c1`, the z-score was -0.0142.

Regarding `CCOC(=O)c1ccc(NC(=S)N2CCSC2c2ccc(Br)cc2)cc1` (stereo unspecified), the z-score came to 0.308.

The molecule `O=C1C2C(c3ccccc3)C=CC(c3ccccc3)C2C(=O)N1c1ccncc1` (stereo unspecified) had a z-score of -0.325.

For the molecule `CCCC(=O)Nc1ccc(Cl)c(NC(=O)C(C)(C)C)c1`, the z-score was -0.219.

The molecule `CCOC(=O)c1cc2c(=O)n3cccc(C)c3nc2n(CC2CCCO2)c1=NC(C)=O` (stereo unspecified) gave a z-score of -0.0779.

Regarding `COC(=O)C1=NN(C(=O)c2ccccc2)C(C)(O)C1` (stereo unspecified), the z-score is 0.19.

Molecule `Cc1sc(NC(=O)CSc2nnc(-c3ccc(F)cc3)o2)c(C#N)c1C` returned a z-score of -0.213.

`CCCCC1=C([O-])C2N=CC=CC2=[N+](c2ccccn2)C1=O` (stereo unspecified) showed a z-score of -0.104.

Turning to `CC(=O)Oc1ccc(N(C(C)=O)S(=O)(=O)c2cccs2)c2ccccc12`, the z-score is 4.9 (active).

`CC(=O)Nc1nc(-c2cccs2)cs1`: the z-score is -0.281.

For the molecule `CCOC(=O)N1CCN(C(=O)c2ccc3c(=O)n(Cc4ccc(Cl)cc4)c(=S)[nH]c3c2)CC1`, the z-score is 0.798.

`CC1CCCCN1C(=O)CSc1nnc(-c2cccnc2)n1C1CCCCC1` (stereo unspecified) registered a z-score of 0.109.

(Values after PubChem BioAssay AID488969 (Vanderbilt High Throughput Screening Facility, 2010).)
